Results filed as inconclusive are left out. Where a call stands in place of a potency, no number is given. Activity calls are given as the source filed them. The call rests on the fitted dose curve; in most records, active means well fitted inhibition curve with a large enough effect; inconclusive means small, poorly fitted or top-dose-only effect; inactive means no such curve, though single readings can be large or run the other way.

This passage reports Potency results from PubChem BioAssay AID651789 (National Center for Advancing Translational Sciences (NCATS), 2012).
Potency means the concentration at half of the fitted maximal effect.

The nature of this assay: Acumen qHTS Assay for Inhibitors of the mTORC1 Signaling Pathway in WT MEF Cells: Hit Validation. Further: nearly all actives have a fitted effect of over 60% in size. The note with it: Acumen imaging; series mostly up to 37.3 µM. In a few lines: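 Read-out is immunofluorescent phospho-rpS6 (Ser235/236) normalised to PI-stained cell number, reported as % active cells using a 7.5 nM rapamycin threshold. Cells: WT or Tsc2-/-, p53-/- MEFs, compound-exposed 24 h at 37C; PI count also tracks viability.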
On the technique in general: qHTS replaces the single test concentration by a dilution series.
With `CCOc1cc(CNCCSc2nnnn2C)cc(Cl)c1OCc1ccc(Cl)cc1`, the Potency result was “inactive”. In the case of `CC/C(=C(\c1ccccc1)c1ccc(OCCN(C)C)cc1)c1ccccc1` it was “inactive”; in that of `Fc1ccc(Nc2nc3nonc3nc2Nc2cccc(C(F)(F)F)c2)cc1`, 5210 nM (active); in that of `CCOC(=O)c1c(NC(=O)c2ccc(S(=O)(=O)N(C)C)cc2)sc2c1CCN(C)C2`, “inactive”. `Cc1cc(OCC(=O)Nc2cc(-c3nc4ccccc4[nH]3)ccc2C)ccc1Cl`: the Potency entry was “inactive”. In the case of `CCCCS(=O)(=O)c1oc(-c2cccs2)nc1S(=O)(=O)c1ccccc1` it was 1310 nM (active); in that of `Cc1cc(NCc2ccc(Cl)cc2)n2cnnc2n1`, “inactive”; in that of `COc1ccc(Cn2c(C(=O)O)c(CNCc3ccc(SC)cc3)c3ccc(OC)cc32)cc1`, “inactive”. In the case of `COc1cc(Br)ccc1C1C(C(=O)Nc2ccc(C)cc2C)=C(C)Nc2nnnn21` (centres undefined) it was “inactive”; in that of `O=C(NCc1ccc(Cl)cc1)C(=O)NCC(c1cccs1)S(=O)(=O)c1ccc(Cl)cc1` (centres undefined), “inactive”; in that of `Cc1ccc(-n2ncc(C(=O)NCCCN3CCc4ccccc4C3)c2C2CCN(C(=O)OC(C)(C)C)CC2)c(C)c1`, “inactive”. Then `CCOC(=O)c1c(NC(=O)c2nc(S(C)(=O)=O)ncc2Cl)sc(C(C)=O)c1C`, with 2070 nM (active). For the compound `C=CCNC1=C2C[C@@H](C)C[C@H](OC)[C@H](O)[C@@H](C)/C=C(\C)[C@H](OC(N)=O)[C@@H](OC)/C=C\C=C(/C)C(=O)NC(=CC1=O)C2=O`, the Potency was 515 nM (active). Turning to `CCn1c(=O)sc2cc(NS(=O)(=O)c3ccc(F)c(C)c3)ccc21`, the Potency result was “inactive”.
